Inconclusive results are not listed. Calls of active or inactive are those of the source. Unless noted, calls come from the whole dose curve; as a rule, active = well fitted curve in the direction sought with a large enough effect in the repeat runs; inconclusive = weak or mixed curves; inactive = no such curve, though single readings can be large; an effect the other way counts as inactive or inconclusive.
How the values were obtained:
[1] = qHTS assay to identify small molecule agonists of the constitutive androstane receptor (CAR) signaling pathway - cell viability counter screen (AID 1224836); note: series mostly up to about 92 µM; nearly all actives have a fitted effect of over 45% in size
In short: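 Counter screen multiplexed with the CAR reporter readout: HepG2 cells co-transfected with hCAR and the CYP2B6-2.2kb construct receive a 15-concentration compound series and 0.75 uM PK11195 (final), then CellTiter-Fluor fluorescence is read after 23 h.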

[2] = qHTS assay to identify small molecule antagonists of the constitutive androstane receptor (CAR) signaling pathway - cell viability counter screen (AID 1224837); note: series mostly up to about 92 µM; nearly all actives have a fitted effect of over 45% in size
In short: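 In quantitative HTS format, compounds at 15 concentrations were applied to HepG2 cells double-transfected with hCAR and CYP2B6-2.2kb under 50 nM CITCO stimulation; live-cell protease activity was read after 23 hr via CellTiter-Fluor.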

[3] = biological target: Nuclear receptor subfamily 1 group I member 3 (Homo sapiens) (UniProt Q14994); assay: qHTS assay to identify small molecule antagonists of the constitutive androstane receptor (CAR) signaling pathway (AID 1224838); note: nearly all actives have a fitted effect of over 40% in size
In short: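 CITCO-stimulated (50 nM final) HepG2 cells stably transfected with hCAR and CYP2B6-2.2kb luciferase were exposed to compounds at 15 concentrations for 24 h at 37 C/5% CO2. A luciferase reagent was added and luminescence recorded after 30 min.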

[4] = biological target: Nuclear receptor subfamily 1 group I member 3 (Homo sapiens) (UniProt Q14994); assay: qHTS assay to identify small molecule agonists of the constitutive androstane receptor (CAR) signaling pathway (AID 1224839); note: series mostly up to about 92 µM; nearly all actives have a fitted effect of over 15% in size
In short: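 A 15-concentration quantitative screen uses HepG2 cells co-transfected stably with human CAR and CYP2B6-2.2kb reporter. Treatment lasts 24 h with 0.75 uM PK11195 final present; ONE-Glo luminescence is the signal.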

[5] = qHTS assay to identify small molecule antagonists of the estrogen related receptor signaling pathway with the pleiotropic PPARgamma coactivator (PGC) from Tox21 10K library - cell viability counter screen (AID 1224840; active = well fitted cell-killing curve with a large enough effect in the repeat runs, not every such curve was filed as active; note: nearly all actives have a fitted effect of over 40% in size)
In short: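 Viability counter screen, PGC/ERR cells: 17.5 h compound exposure at 37 C, CellTiter-Fluor fluorescence endpoint.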

[6] = biological target: Thyrotropin receptor (Homo sapiens) (UniProt P16473); assay: qHTS assay to identify small molecule agonists of the thyroid stimulating hormone receptor (TSHR) signaling pathway (AID 1224843; calls by dose curve; note: nearly all actives have a fitted effect of over 45% in size)
In short: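 Agonist activity read as cAMP rise via d2/cryptate HTRF competition, 1 h room-temperature detection, in HEK293 cells expressing TSHR. Fifteen-point titrations, each run in triplicate, with a 30 min room-temperature incubation beforehand.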

[7] = qHTS assay to identify small molecule agonists of the hypoxia (HIF-1) signaling pathway - cell viability counter screen (AID 1224844; calls by dose curve; note: nearly all actives have a fitted effect of over 50% in size)
In short: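 Same wells as the HIF-1 reporter screen; ME-180 cells carrying HRE-bla, 17 hr treatment at 37C; CellTiter-Glo luminescence read after 30 min at room temperature.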

[8] = qHTS assay to identify small molecule antagonists of the estrogen related receptor signaling pathway with the pleiotropic PPARgamma coactivator (PGC) from Tox21 10K library (AID 1224841; call rule not given here; note: series mostly up to about 92 µM; actives are mostly falling curves and most rising ones were filed inactive; nearly all actives have a fitted effect of over 50% in size)
In short: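 In the PGC/ERR line, DMSO solutions of test chemicals are pin-delivered to 2,000 cells/well six hours after dispensing. Following eighteen hours' incubation, One-Glo reagent is added and luminescence recorded.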

[9] = qHTS assay to identify small molecule agonists of the estrogen related receptor signaling pathway with the pleiotropic PPARgamma coactivator (PGC) from Tox21 10K library (AID 1224842); note: nearly all actives have a fitted effect of over 15% in size
In short: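 Luminescence from One-Glo (30 min, room temperature) measured after PGC/ERR cells had 18 h at 37 C with pinned compound (23 nL in DMSO). Cells had been seeded at 2,000 per well and pre-incubated 6 h.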

Measured: Potency

Sequence of Nuclear receptor subfamily 1 group I member 3 (Homo sapiens) (Q14994 whole entry, looked up): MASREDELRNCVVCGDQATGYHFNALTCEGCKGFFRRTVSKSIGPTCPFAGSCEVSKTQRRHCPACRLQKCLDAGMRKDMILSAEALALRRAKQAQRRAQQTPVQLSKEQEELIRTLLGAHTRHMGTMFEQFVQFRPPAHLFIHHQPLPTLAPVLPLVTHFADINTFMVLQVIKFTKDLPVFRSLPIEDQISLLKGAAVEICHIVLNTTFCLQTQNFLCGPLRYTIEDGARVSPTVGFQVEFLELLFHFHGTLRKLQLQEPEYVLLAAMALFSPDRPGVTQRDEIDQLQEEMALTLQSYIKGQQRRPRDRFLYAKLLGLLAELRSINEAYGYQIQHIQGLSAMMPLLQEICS
Sequence of Thyrotropin receptor (Homo sapiens) (P16473 whole entry, looked up): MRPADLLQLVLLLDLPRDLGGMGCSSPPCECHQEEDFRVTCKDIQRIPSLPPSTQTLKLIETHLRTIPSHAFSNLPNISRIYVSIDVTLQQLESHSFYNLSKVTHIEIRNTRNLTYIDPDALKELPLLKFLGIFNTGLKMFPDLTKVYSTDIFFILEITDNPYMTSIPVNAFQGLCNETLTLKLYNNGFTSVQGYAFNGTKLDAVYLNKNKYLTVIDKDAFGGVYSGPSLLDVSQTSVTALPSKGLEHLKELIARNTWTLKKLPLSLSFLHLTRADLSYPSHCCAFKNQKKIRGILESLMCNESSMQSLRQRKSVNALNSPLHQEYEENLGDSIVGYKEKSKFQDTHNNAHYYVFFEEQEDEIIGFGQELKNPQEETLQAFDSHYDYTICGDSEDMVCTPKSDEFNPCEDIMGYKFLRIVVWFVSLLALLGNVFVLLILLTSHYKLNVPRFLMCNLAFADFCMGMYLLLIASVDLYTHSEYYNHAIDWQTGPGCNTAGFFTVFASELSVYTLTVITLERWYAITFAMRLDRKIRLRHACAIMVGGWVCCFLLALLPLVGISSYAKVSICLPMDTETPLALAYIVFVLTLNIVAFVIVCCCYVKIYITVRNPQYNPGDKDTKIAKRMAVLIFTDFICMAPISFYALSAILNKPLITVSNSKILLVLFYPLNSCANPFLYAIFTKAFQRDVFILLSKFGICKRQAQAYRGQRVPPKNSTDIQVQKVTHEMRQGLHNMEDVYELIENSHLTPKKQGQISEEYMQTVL

OCCCS
not listed: [8] | [9]
inactive: all other assays above

CC1(C)C(=O)N(Br)C(=O)N1Br
inactive: all assays above

O=C[C@H](O)[C@H](O)[C@H](O)CO
not listed: [5] | [8] | [9]
inactive: all other assays above

Reference: PubChem BioAssay (Tox21)
